# Bioassay records (PubChem)
# IL1B secr inh: inflammasome signaling inhibition, IL-1 beta readout. 360,000 tested, 4.7% active. activity change, % at 57.5 µM. THP-1 LPS/ATP IL-1B secretion, AlphaLISA, 16 h; hits give low values; in the data active means activity change below about -50%; inconclusive means mostly about -30% to -49%
#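 THP-1 cells pretreated 1 hr with compounds (up to 57.5 uM final), then stimulated with LPS (250 ng/mL final) plus ATP (1.25 mM final); secreted IL-1B measured by AlphaLISA after 16 hr, decreased signal indicating inhibition.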
# HT1080 IDH1KD tx: kills HT-1080 cells with IDH1 knockdown. Potency, µM (titrated, usually from 46.1 µM), inactives show at the highest dose activity, negative = toxicity, actives largely listed as cytotoxic. AID 686971. 360,000 tested, 2% active. HT-1080 IDH1 knockdown viability, ATP luminescence, 48 h;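 further: potency means the concentration at half of the fitted maximal effect; 0% = DMSO wells and -100% = cell-free medium wells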
#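 HT-1080-IDH1KD cells (IDH1 knocked down), 750/well in RPMI with 5% FBS, treated with compound 48 h at 37 degrees C. Viability by CellTiter-Glo luminescence, normalised to DMSO and no-cell wells; concentration-response curves classed.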
# ELG1 DNA repair: blocks ELG1-dependent DNA repair in HEK293T cells. HEK293T ELG1-luciferase reporter, luminescence, 16 h; DNA damage induced by 5-fluorouridine. 330,000 tested, 2.3% active. Potency, µM (titrated, usually from 46.1 µM), without a hit: top-dose activity change, negative = inhibition, usual class: inhibitors. AID 504467; further: potency means the concentration at half of the fitted maximal effect; nearly all actives have a fitted effect of over 55% in size
#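 HEK293T cells expressing luciferase-tagged ELG1 (2,000/well) received 5-Fluorouridine plus compound or DMSO for 16 hr at 37 °C. Luciferase was read by ONE-Glo luminescence after 30 min at room temperature.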
# DT40 TDP1 no CPT: qHTS for Inhibitors of human tyrosyl-DNA phosphodiesterase 1 (TDP1): qHTS in cells in absence of CPT | AID 686978, 2013 | DT40 Tdp1-/- hTDP1 cells, no CPT, ATP luminescence, 48 h | 420,000 tested, 15% active | Potency, µM (titrated, usually from 46.2 µM), inactives show at the top dose activity change, negative = growth inhibition, actives largely listed as inhibitors; further: potency means the concentration at half of the fitted maximal effect; nearly all actives have a fitted effect of over 55% in size
#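 A cellular qHTS used chicken DT40 cells lacking endogenous Tdp1 but carrying stably transfected human TDP1. Compounds were applied without camptothecin, and cell growth kinetics were judged by ATP-dependent luminescence after ≥48 hr.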
# HT1080NT lethal: kills 2HG-producing HT-1080-NT fibrosarcoma cells; HT-1080-NT fibrosarcoma viability, CellTiter-Glo ATP luminescence, 48 h; Potency, µM (doses to about 46.1 µM), inactives show at the highest dose activity, negative = less viability, most hits filed as cytotoxic; 360,000 tested, 1.6% active; AID 686970;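 further: NT is the 2HG producing partner of a matched IDH1 knockdown line; potency means the concentration at half of the fitted maximal effect; 0% = DMSO-treated cells and -100% = media-only wells without cells; nearly all actives have a fitted effect of over 55% in size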
#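 750 cells/well, RPMI + 5% FBS; 2 h settle, compound pin-transfer, 48 h at 37 degrees C. CellTiter-Glo 10 min RT, luminescence. Normalized to DMSO and media-only wells.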
# DT40 TDP1 CPT: DT40-hTDP1 cell growth loss with CPT. chicken DT40 Tdp1-/-;hTDP1 cells + 20 nM CPT, ATP luminescence, 48 h. Potency, µM (highest dose often 46.2 µM), inactives show top-dose activity change, negative = growth inhibition, most hits filed as inhibitors. 420,000 tested, 12% active. AID 686979; further: potency means the concentration at half of the fitted maximal effect; nearly all actives have a fitted effect of over 55% in size
#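 Chicken DT40 Tdp1-/- cells stably complemented with human TDP1 were seeded at 400 cells/well in medium containing 20 nM camptothecin, exposed to pin-transferred compounds, and grown at 37 °C for at least 48 hr. Viability was read as ATP luminescence.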
# * marks the source's active call; other numbers are inactive results; ? = inconclusive; . = no result given; [ ] = remark or other dose. Sampled rows, rich in hits. Any-hit rate of the full collection: about 19%. Unless noted, the call rests on the fitted dose curve; in most records, active means well fitted curve in the direction sought with a large enough effect; inconclusive means small, poorly fitted or top-dose-only effect, or another doubt; inactive means no such curve, though single readings can be large; an effect the other way counts as inactive or inconclusive. Unless noted, on the % scale 0 is the no-effect control and ±100 the full control effect.
SMILES,IL1B secr inh,HT1080 IDH1KD tx,ELG1 DNA repair,DT40 TDP1 no CPT,HT1080NT lethal,DT40 TDP1 CPT
CCCC(=O)Nc1nn(C)c2nc3c(C)cccc3cc12,35,9%,0%,-29%,6%,-12%
NC(c1ccccc1)c1csc(Nc2ccc(S(N)(=O)=O)cc2)n1 (stereo unspecified),42,0%,.,-13%,1%,-16%
CN1CCN(S(=O)(=O)c2ccc(SCCOc3ccc(Cl)cc3)nc2)CC1,?,-1%,27%,16µM*,2%,-89%
Cc1cccc(C)c1NC(=O)c1cc(S(=O)(=O)N2CCc3ccccc32)cn1C,16,3%,27%,-23%,16%,-3%
COc1ccc(CNC(=O)CC2C[C@H](C(=O)N3CCCCC3)[C@@]3(C)c4[nH]c5ccccc5c4CCN3C2=O)cc1OC (stereo partly specified),-2,-1%,-20%,?,-1%,?
Cc1cc(F)ccc1NC(=O)CCS(=O)(=O)c1cccc2nsnc12,.,.,.,6%,.,-22%
CCOc1ccc(CCN2C(=S)N([C@@H](Cc3ccccc3)CN3CCCC3CN3C(=S)NC[C@@H]3Cc3ccccc3)C[C@@H]2Cc2ccc(O)cc2)cc1 (stereo partly specified),-4,3%,.,23µM*,-8%,21µM*
O=C(c1ccc(NS(=O)(=O)c2ccccc2)cc1)N1CCOCC1,-20,0%,0%,10µM*,-2%,6%
NC(c1ccccc1)c1csc(Nc2ccc(C(F)(F)F)cn2)n1 (stereo unspecified),?,?,.,13µM*,?,?
CCN(Cc1ccccc1)C(=O)Cn1ncc2c(=O)oc3ccc(C)cc3c21,.,.,.,-27%,.,2%
Cc1nc2c(c(C)nn2-c2ccccc2)c(C)c1CCC(=O)NCCCOC(C)C,15,-11%,-18%,21µM*,-9%,-27%
O=C1N[C@@H](c2ccccc2)COC(=O)[C@H](Cc2ccc(F)cc2)CC/C=C/C[C@@H]1CC(=O)N(CCO)Cc1ccccc1,0,?,?,16µM*,?,?
COc1cccc(C(c2nnnn2Cc2ccccc2)N2CCN(C(=O)c3ccco3)CC2)c1OC (stereo unspecified),-12,-14%,-19%,23µM*,-11%,?
Cc1nc2sccn2c1CN1CCC2(CC1)CC2C(=O)Nc1ccc2c(c1)OCO2 (stereo unspecified),.,.,.,?,.,-2%[9.04 µM]
CC(=O)n1c2ccccc2c2c1c1ccccc1n2C,0,?,1%,-23%,23µM*,-19%
Cc1ccc(S(=O)(=O)NCCc2nnc3ccc(SCc4ccc(F)cc4)nn23)cc1,.,.,.,18µM*,.,16µM*
CCN(CC)c1ccc(N=C2C=CC(=O)C=C2NC(C)=O)cc1,-72*,-18%,.,2.9µM*,-8%,5.2µM*
COC(=O)c1ccc(-n2c(C)cc(C(=O)CSc3ccc(NC(C)=O)cc3)c2C)cc1,-21,-10%,?,23µM*,-4%,?
COc1ccc(C(=O)Nc2nc3cc4c(cc3s2)OCO4)c(OC)c1,-15,4%,?,-14%,10%,?
CCOC(=O)[C@@H]1[C@H]2COc3cc(OC)ccc3[C@H]2N2C(=O)N(c3cccc(F)c3)C(=O)[C@@]12C,-18,2%,-18%,?,0%,?
COc1ccccc1CNC(=O)c1cccc(S(=O)(=O)N(C)c2ccccc2)c1,-5,1%,?,?,-7%,26µM*
COc1ccccc1N1CCN(C(=O)CCS(=O)(=O)c2cc(Br)cc3c2N(C(=O)C2CC2)CC3)CC1,.,.,.,?,.,16µM*
COc1cccc(-c2nc(N3CCN(c4ccccc4)CC3)c3ccccc3n2)c1O,32,7%,11%,16µM*,1%,?
Cc1ccc(NC(=O)Cn2sc3nc(C)cc(C)c3c2=O)c(Cl)c1,14,?,?,2.9µM*,-9%,2.9µM*
CCC(c1nnnn1-c1ccc2c(c1)OCCO2)N1CCN(C(=O)C2CCCO2)CC1 (stereo unspecified),35,6%,.,-25%,22%,-1%
